The values that follow come from ChEMBL document CHEMBL3988442, “University of Dundee, Small-Polar-MMV Screening Library” (2021).

Holding throughout (design): scale not given: direction of the effect not stated beside the values
Assay [1] addresses Protein translocase subunit SecA (Escherichia coli (strain K12)) (UniProt P10408). Description: Assay to Identify E. coli SecA ATPase Inhibitors. The format is functional. As to conditions: 30 µM.
For assay [2], the target named is T1, Ubiquitin-activating enzyme e1, putative (Leishmania donovani (strain BPK282A1)) (UniProt E9BSI1).
T1 sequence (whole entry): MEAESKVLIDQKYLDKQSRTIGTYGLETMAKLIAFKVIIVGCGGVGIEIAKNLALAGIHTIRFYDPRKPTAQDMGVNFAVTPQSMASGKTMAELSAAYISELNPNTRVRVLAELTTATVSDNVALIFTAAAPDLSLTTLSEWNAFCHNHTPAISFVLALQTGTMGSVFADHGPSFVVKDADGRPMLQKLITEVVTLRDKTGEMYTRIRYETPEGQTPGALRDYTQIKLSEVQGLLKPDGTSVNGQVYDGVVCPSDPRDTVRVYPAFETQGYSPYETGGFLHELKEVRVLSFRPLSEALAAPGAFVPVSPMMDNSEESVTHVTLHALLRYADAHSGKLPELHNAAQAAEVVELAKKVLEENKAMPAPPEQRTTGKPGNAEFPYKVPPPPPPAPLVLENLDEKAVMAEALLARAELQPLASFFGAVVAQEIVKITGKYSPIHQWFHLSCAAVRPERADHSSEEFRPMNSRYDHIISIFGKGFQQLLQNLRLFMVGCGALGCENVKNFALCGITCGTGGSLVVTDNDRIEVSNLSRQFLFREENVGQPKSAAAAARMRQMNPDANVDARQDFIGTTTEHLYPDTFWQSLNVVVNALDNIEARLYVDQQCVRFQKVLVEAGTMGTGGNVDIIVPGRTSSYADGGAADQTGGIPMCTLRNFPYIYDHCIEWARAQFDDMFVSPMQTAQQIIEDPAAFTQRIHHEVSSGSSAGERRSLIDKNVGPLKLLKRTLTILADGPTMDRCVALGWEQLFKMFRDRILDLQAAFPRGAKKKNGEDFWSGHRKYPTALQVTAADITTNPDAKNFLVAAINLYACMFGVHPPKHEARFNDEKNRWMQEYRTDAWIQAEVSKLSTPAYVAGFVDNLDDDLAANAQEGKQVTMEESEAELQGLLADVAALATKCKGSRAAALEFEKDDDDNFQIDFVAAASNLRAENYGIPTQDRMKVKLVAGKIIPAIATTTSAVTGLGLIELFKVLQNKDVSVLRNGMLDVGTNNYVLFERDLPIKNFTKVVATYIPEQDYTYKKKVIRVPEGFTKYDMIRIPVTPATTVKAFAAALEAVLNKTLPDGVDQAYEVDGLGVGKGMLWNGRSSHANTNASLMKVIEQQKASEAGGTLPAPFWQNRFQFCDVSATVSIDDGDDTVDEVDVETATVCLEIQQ
Briefly: Leishmania donovani Ubiquitin Activating Enzyme (LdE1). It counts as functional. Conditions: 30 µM.

Assay [3] concerns the target AMP-activated protein kinase, AMPK (Homo sapiens) (UniProt P54646+O43741+P54619+Q9UGJ0+Q9Y478+Q13131+Q9UGI9). Description: AMP-dependent Kinase enzyme assay. An in vitro enzyme assay that detects ADP turnover that is directly proportional to AMPK activity. This uses naive AMPK that is activated during the assay with MK-8722. It counts as functional. Conditions: 30 µM.

Assay [4] addresses Sialic acid-binding Ig-like lectin 9 (Homo sapiens) (UniProt Q9Y336). Briefly: Hs-Siglec9 ALPHAscreen SOP 20170721. As to conditions: 10 µM. (Bead proximity is the source of the signal in Alpha formats.)
A further assay deals with Trypanosoma cruzi. Description: Trypanosoma cruzi phosphomannomutase and mannose-1-phosphate guanylyltransferase assay. It counts as functional. Conditions: 10 µM.
Assay [5] has as its target T2, Arginase-2, mitochondrial (Homo sapiens) (UniProt P78540).
T2 sequence (whole entry): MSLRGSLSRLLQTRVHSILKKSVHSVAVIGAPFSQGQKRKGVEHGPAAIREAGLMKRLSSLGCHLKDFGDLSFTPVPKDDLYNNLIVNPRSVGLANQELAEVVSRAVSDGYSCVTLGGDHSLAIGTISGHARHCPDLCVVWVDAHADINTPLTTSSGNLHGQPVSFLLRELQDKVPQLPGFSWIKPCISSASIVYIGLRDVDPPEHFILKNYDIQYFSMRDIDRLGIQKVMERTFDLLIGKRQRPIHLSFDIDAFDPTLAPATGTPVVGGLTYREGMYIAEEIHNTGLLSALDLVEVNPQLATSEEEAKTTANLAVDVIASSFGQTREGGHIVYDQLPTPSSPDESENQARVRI
Description: in vitro enzyme assay to detect the production of urea directly proportional to the activity of Arginase II. Further: in the data most compounds retested in dose-response had high values. The format is functional. As to conditions: 33.3 µM.

Assay [6] concerns the target T3, Proteasome subunit beta (Trypanosoma cruzi) (UniProt O96673).
T3 sequence (whole entry): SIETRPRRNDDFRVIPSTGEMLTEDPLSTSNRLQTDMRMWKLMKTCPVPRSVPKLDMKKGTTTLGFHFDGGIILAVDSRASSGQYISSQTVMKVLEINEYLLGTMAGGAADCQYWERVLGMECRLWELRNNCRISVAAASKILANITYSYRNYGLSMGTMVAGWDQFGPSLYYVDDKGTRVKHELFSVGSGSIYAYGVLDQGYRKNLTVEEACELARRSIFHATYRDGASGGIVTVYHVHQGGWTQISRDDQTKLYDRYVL
Briefly: Trypanosoma cruzi proteasome chymotrypsin-like activity (TcProtChymo) assay. Further: in the data most compounds retested in dose-response had high values. The format is functional. As to conditions: 9.37 µM.

The species entered for a further assay is Homo sapiens. Briefly: To identify inhibition of the IFN signalling (Jak-Stat) pathway via expression of an eGFP reporter gene under the control of an IFN-stimulated response element (ISRE) containing MxA promoter. Conditions: 30 µM. The format is functional. In general terms: A reporter such as luciferase makes a cellular process visible.
Assay [7] concerns the target T4, Tyrosyl-tRNA synthetase, putative (Trypanosoma cruzi (strain CL Brener)) (UniProt Q4DSP6).
T4 sequence (whole entry): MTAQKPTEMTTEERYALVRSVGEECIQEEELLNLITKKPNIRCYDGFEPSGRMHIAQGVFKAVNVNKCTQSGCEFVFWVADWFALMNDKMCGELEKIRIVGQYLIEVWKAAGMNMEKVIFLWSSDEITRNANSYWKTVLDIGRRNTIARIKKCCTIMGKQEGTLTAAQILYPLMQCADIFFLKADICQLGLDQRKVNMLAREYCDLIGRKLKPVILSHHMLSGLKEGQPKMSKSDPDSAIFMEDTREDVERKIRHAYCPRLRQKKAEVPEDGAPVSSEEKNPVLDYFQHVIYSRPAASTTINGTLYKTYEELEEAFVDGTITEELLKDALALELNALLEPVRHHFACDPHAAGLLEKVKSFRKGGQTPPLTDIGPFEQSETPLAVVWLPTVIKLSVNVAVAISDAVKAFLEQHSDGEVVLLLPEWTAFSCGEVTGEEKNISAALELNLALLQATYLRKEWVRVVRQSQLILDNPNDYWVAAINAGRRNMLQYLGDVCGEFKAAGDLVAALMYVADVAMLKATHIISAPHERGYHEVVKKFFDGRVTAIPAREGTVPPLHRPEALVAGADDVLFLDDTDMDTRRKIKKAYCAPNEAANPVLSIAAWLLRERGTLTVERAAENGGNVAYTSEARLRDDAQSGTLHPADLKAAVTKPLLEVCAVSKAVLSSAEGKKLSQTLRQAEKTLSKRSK
Briefly: Trypanosoma cruzi tyrosyl tRNA synthetase (TcYRS) _High Tyrosine SOP. Further: in the data most compounds retested in dose-response had high values. The format is functional. Conditions: 30 µM.

Assay [8] addresses T4, Tyrosyl-tRNA synthetase, putative (Trypanosoma cruzi (strain CL Brener)). Description: Trypanosoma cruzi tyrosyl tRNA synthetase (TcYRS) SOP. It counts as functional. As to conditions: 30 µM.
Assay [9] has as its target Chromo domain-containing protein 1 (Saccharomyces cerevisiae (strain ATCC 204508 / S288c) (Baker's yeast)) (UniProt P32657). Briefly: ScCHD-1 Enzyme Inhibition Assay. Further: in the data most compounds retested in dose-response had high values. The format is functional. As to conditions: 30 µM.

SMILES strings stand for the structures. For some of these results: Potency and affinity values are given separately.

Chain of Protein translocase subunit SecA (Escherichia coli (strain K12)) (P10408 whole entry): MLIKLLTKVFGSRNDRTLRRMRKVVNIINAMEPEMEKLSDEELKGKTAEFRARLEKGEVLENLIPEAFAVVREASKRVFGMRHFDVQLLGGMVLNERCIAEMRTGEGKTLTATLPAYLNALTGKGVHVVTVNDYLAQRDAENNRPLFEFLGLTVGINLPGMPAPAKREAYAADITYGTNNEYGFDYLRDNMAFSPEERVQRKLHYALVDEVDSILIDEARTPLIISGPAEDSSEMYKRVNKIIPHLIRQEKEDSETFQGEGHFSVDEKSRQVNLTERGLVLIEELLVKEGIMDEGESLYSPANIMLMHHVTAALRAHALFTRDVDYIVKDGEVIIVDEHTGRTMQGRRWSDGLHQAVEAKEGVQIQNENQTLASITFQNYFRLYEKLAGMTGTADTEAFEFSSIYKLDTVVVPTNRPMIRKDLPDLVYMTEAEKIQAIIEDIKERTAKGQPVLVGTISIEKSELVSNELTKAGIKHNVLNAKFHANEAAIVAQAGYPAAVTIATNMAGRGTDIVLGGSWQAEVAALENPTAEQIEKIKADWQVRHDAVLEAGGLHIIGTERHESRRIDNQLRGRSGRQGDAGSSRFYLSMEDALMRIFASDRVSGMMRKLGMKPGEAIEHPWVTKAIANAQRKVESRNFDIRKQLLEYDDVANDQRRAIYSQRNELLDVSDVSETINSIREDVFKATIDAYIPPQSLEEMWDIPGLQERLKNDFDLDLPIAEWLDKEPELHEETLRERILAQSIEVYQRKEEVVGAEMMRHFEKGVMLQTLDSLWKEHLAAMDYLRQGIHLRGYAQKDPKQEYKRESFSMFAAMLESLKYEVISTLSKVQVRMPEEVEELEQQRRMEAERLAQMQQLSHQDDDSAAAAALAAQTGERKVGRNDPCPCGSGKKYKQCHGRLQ
Chain of Sialic acid-binding Ig-like lectin 9 (Homo sapiens) (Q9Y336 whole entry): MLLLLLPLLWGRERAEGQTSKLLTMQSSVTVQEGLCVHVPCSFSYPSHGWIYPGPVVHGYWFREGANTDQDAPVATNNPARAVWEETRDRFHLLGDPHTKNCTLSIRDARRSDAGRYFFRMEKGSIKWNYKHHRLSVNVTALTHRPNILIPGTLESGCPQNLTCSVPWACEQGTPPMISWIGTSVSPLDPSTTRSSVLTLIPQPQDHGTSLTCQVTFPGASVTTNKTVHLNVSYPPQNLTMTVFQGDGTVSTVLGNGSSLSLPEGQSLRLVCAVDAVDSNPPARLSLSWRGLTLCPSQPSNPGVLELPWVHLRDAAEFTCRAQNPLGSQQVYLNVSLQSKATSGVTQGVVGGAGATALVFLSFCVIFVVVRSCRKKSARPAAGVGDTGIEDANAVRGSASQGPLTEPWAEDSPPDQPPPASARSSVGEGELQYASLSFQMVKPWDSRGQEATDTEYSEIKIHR
Chain of Chromo domain-containing protein 1 (Saccharomyces cerevisiae (strain ATCC 204508 / S288c) (Baker's yeast)) (P32657 whole entry, the tested form may be a part): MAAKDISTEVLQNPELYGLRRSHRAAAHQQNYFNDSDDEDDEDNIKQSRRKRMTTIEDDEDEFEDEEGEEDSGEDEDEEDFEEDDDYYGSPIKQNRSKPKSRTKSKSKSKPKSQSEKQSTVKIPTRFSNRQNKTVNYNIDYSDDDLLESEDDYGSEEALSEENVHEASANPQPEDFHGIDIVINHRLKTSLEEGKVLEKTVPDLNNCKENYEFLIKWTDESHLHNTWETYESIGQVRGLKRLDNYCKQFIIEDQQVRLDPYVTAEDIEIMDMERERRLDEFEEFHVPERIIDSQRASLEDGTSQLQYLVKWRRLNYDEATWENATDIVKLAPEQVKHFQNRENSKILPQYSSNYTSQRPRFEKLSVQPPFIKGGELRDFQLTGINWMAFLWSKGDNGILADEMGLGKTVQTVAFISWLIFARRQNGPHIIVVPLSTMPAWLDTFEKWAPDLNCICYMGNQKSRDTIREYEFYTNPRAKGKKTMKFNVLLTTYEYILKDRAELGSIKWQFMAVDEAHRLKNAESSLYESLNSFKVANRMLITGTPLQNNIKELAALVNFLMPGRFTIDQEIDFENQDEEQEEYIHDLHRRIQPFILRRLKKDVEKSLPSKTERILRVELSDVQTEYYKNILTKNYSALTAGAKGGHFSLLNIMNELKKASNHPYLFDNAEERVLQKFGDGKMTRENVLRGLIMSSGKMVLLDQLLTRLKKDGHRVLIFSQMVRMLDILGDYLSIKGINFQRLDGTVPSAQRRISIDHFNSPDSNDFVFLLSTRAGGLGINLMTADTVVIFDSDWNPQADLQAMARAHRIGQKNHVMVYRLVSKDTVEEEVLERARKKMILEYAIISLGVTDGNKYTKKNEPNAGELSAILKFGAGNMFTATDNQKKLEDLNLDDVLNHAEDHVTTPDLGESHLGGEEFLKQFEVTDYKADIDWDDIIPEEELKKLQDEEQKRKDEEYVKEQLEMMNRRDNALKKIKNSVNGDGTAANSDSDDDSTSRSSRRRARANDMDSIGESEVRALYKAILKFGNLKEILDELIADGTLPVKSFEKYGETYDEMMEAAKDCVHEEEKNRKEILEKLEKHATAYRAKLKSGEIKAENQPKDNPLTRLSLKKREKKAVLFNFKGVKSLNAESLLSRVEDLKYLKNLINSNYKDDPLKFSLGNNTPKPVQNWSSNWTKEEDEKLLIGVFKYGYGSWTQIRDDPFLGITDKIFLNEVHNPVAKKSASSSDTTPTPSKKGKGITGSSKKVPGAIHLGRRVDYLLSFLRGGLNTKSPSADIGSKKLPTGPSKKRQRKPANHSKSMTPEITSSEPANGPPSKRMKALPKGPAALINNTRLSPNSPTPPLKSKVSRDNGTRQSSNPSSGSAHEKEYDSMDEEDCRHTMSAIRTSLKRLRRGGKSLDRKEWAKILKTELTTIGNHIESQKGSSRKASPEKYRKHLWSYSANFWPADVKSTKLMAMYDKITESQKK

For `c1ccc(N2CCCC3(COCCN(c4nccs4)C3)C2)nc1` (stereo not drawn), the Percent Effect was 0.192% in assay [1]; 0% in [2]; -5.45% in [3]; 16.4% in [4]; 11.7% in the assay on Trypanosoma cruzi; 0.399% in assay [5]. The Percent Effect in assay [6] is 16%; in the assay filed under Homo sapiens it was 31.6%; in assay [7], 16.7%; in assay [8] it was 23.5%; in assay [9], 10.7%.

For `CCn1cc(CN(C)S(=O)(=O)c2ccc(NC(C)=O)cc2)cn1`, the Percent Effect in assay [1] is 2.78%; in assay [2], 14.7%; in [3] it was 5.54%; in assay [4], -0.366%; with Trypanosoma cruzi it was -2.95%; in assay [5] it was -15%. Further, the Percent Effect was 7.39% in [6]; 18% in the assay filed under Homo sapiens; 1.06% in assay [7]; 7.69% in assay [8]; -7.39% in [9].

Consider `Cc1cc(S(=O)(=O)N2CCCc3cc(F)cc(F)c32)sc1C(=O)O`, for which the Percent Effect in assay [1] is -9.52%; in [2], -2.67%; in assay [3] it was 2.83%; in assay [4], 0.801%; with Trypanosoma cruzi it was -6.33%; in assay [5], -2.6%. For the same compound, the Percent Effect is 9.59% in [6]; 7.51% in the assay filed under Homo sapiens; -14.8% in [7]; -18.5% in [8]; -5.34% in [9].

In the case of `CC(NC(=O)Nc1cc(F)ccc1N1CCCCC1)c1nncn1C` (stereo not drawn), the Percent Effect in assay [1] is -4.95%; in assay [2], 5.41%; in assay [3] it was -5.33%; in [4], -3.53%; in the assay on Trypanosoma cruzi it was -3.49%; in assay [5] it was 2.81%. Besides, the Percent Effect in assay [6] was -3.78%; in the assay filed under Homo sapiens, 1.69%; in assay [7], 1.48%; in assay [8] it was 1.24%; in assay [9], -2.66%.

Consider `Cc1nn(C)cc1CNC(=O)c1cn(CCC2CCCCN2)nn1` (stereo not drawn), for which the Percent Effect in [1] is -3.59%; in assay [2], 2.67%; in [3] it was -4.65%; in assay [4] it was 9.99%; with Trypanosoma cruzi, 9.64%; in assay [5] it was -1.04%. Further, the Percent Effect in [6] is 20.9%; in the assay listed under Homo sapiens it was -18.7%; in assay [7], 6.01%; in assay [8], 16.1%; in assay [9], -3.7%.

Turning to `CC(C)NC(=O)[C@@H]1C[C@H](N)CN1C(=O)c1cc2ccccc2[nH]c1=O`, the Percent Effect was -3.02% in assay [1]; 20.8% in assay [2]; -9.81% in [3]; 9.13% in assay [4]; 4.76% with Trypanosoma cruzi; 4.86% in [5]. For the same compound, the Percent Effect in assay [6] is 12.3%; in the assay listed under Homo sapiens it was -0.74%; in [7], 8.42%; in assay [8], 15.4%; in assay [9], -6.54%.

For the compound `Cc1cc(C(F)(F)F)nn1C(C)C(=O)Nc1ccncc1` (stereo not drawn), the Percent Effect in assay [1] is -1.07%; in assay [2], 25.3%; in [3], -4.73%; in assay [4], -5.25%; in the assay with Trypanosoma cruzi it was -0.982%; in assay [5] it was -12.2%. Also, the Percent Effect is 8.87% in assay [6]; 13.8% in the assay listed under Homo sapiens; 2.12% in assay [7]; 12.8% in [8]; -9.26% in assay [9].

Regarding `Cc1oc(C)c(C(=O)NCc2cccc(NC(=O)CN(C)C)c2)c1C`, the Percent Effect is -4.78% in assay [1]; -3.8% in [2]; -0.508% in assay [3]; -0.734% in [4]; 1.95% with Trypanosoma cruzi; -1.94% in [5]. Besides, the Percent Effect was 0.172% in [6]; -3.06% in the assay filed under Homo sapiens; 1.04% in [7]; 7.59% in assay [8]; 7.97% in assay [9].
